In the library only some 4.8% were active in any assay of this set; here they are far more common.
DAX1 inh-1: DAX1 (NR0B1) inhibitors on StAR promoter, primary screen, cell-based, luminescence, SF-1 (NR5A1), full-length DAX-1 | HEK293T StAR-luciferase reporter, SF-1/DAX-1 repression relief | inhibition, % at 6.8 µM | 370,000 compounds, 1.1% hits | AID 652010, 2013;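 active means inhibition above the mean over all tested compounds plus 3 SD, cut at about 3.6% in these data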;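 further: 0% = DAX-1 cells with DMSO and 100% = cells lacking DAX-1 with DMSO; higher inhibition means more luminescence from relief of DAX-1 repression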
DAX1 inh-2: DAX1 (NR0B1) inhibitors, primary screen, cell-based, HEK293, Gal4-DAX1, luciferase luminescence | HEK293 Gal4-DAX1 luciferase reporter | inhibition, % at 6.75 µM | 340,000 compounds, 0.99% hits;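 active means inhibition above the mean over all tested compounds plus 3 SD, cut at about 4.2% in these data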;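 further: 0% = DAX1-transfected cells with DMSO and 100% = empty-vector control cells with DMSO; inhibition shows as a rise in luminescence from relieved DAX1 repression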
hcDAF12 agonist: H. contortus DAF-12 nuclear receptor activators, primary screen, cell-based, luminescence, HEK293, lit1-tk-luc reporter. HEK293 hcDAF-12 lit1-tk-luc reporter; 0% DMSO, 100% Δ7-dafachronic acid. AID 652067, 2013. 370,000 compounds, 1.4% hits. activation, % at 6.8 µM;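 active means activation above the mean of all tested compounds plus 3 SD, cut at about 5.5% in these data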;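 further: 100% = response to 3 µM Δ7-dafachronic acid high control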
ssDAF12 agonist: S. stercoralis DAF-12 nuclear receptor activators, primary screen, cell-based, luminescence, HEK293, GRIP1 co-expression, lit1-tk-luc | Nuclear hormone receptor DAF-12 (Strongyloides stercoralis) | activation, % at 6.8 µM | HEK293 ssDAF-12/GRIP1 lit1-tk-luc reporter; % of 3 µM dafachronic acid response | 370,000 compounds, 1% hits;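 active means activation above the mean over all tested compounds plus 3 SD, cut at about 0.9% in these data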;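 further: 0% = DMSO-only wells and 100% = 3 µM delta7-dafachronic acid wells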
SMARCA2 activ: SMARCA2 (BRM) function activators, primary screen, cell-based, luminescence, high throughput. MG213 cells, MMTV-luciferase reporter, dexamethasone, overnight. activation, % at 9.1 µM. 370,000 compounds, 1% hits. AID 652017, 2013; in the data active means activation above about 7.8%;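 further: 0% = vehicle wells and 100% = reference activator wells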
hgDAF-12 ag: H. glycines DAF-12 receptor agonists, primary screen, cell-based, luminescence, HEK293, GAL4 fusion, UAS-luciferase; HEK293 GAL4-hgDAF12 UAS-luciferase reporter, agonist luminescence; normalized to butyrate control; activation, % at 6.8 µM; 370,000 compounds, 1.8% hits; AID 687014, 2013;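 active means activation above a cutoff set at the mean of all screened compounds plus 3 SD, cut at about 10% in these data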;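 further: 0% = DMSO wells and 100% = sodium butyrate wells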
hgDAF12 ag: H. glycines DAF-12 receptor agonists, confirmation, cell-based, luminescence, HEK293, GAL4-LBD fusion. shares compounds with hgDAF-12 ag. HEK293 GAL4-hgDAF12 luciferase reporter, agonist mode; percent of butyrate response. activation, % at 6.8 µM. 3,300 compounds, 80% hits;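 active means mean activation over triplicate wells above the hit cutoff derived from the earlier primary screen, cut at about 11% in these data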;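 further: 0% = DMSO low control and 100% = 2 mM sodium butyrate high control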
LXRb DAF12 ctr: LXR agonists, Gal4 luciferase reporter, confirmation, counter-screen for hgDAF-12 agonist project, cell-based, luminescence, HEK293, H. glycines campaign; shares compounds with hgDAF-12 ag; 24 h; activation, % at 6.8 µM; 3,300 tested, under 10 active; AID 743051, 2013;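 active means mean activation of the triplicate above a set limit carried over from the primary screen, none filed active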
Target sequence (P55055 whole entry, looked up, the tested form may be a part): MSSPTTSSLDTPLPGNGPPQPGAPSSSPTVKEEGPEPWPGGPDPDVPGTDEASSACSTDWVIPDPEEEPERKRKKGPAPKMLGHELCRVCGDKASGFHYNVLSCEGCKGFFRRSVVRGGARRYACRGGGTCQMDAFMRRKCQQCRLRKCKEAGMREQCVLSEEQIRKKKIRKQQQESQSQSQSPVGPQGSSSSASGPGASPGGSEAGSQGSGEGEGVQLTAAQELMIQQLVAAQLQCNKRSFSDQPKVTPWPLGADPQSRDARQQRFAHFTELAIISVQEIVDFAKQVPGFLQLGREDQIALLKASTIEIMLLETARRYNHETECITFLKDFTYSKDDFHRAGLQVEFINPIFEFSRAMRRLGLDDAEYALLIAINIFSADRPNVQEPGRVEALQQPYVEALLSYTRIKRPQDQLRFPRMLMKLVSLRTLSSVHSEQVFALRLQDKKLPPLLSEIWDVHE
Active calls of the source: *; nt = no result shown.

SMILES | DAX1 inh-1 | DAX1 inh-2 | hcDAF12 agonist | ssDAF12 agonist | SMARCA2 activ | hgDAF-12 ag | hgDAF12 ag | LXRb DAF12 ctr
CCc1nc2cc3sc(CC)nc3cc2s1 | 2 | 0 | 2 | 0 | 4 | 16* | 13* | 1
Cc1cccc(NC(=S)N(CCCN2CCOCC2)Cc2ccco2)c1 | 1 | 0 | -1 | -2 | -1 | 2 | nt | nt
COc1ccc(Oc2cnn(-c3ccccc3)c(=O)c2Br)cc1 | -2 | -1 | -1 | -1 | 4 | 56* | 1 | 0
O=C(COC(=O)c1cc(S(=O)(=O)Nc2ccccc2Cl)ccc1O)Nc1ccc(F)c(F)c1F | 0 | 0 | 0 | -1 | 4 | -1 | nt | nt
COc1ccc(Nc2ncnc3c2c(C)c(C)n3CCO)cc1 | 4 | 3 | 3 | 1 | 3 | 16* | 17* | 1
COc1ccc(NC(=O)c2sc3nc(C)cc(C)c3c2N)cc1 | 2 | 3 | 2 | -1 | 6 | 9 | nt | nt
Cc1ccc(C(=O)Nc2cccc(NC(=O)c3cccnc3)c2)cc1 | 0 | 1 | 0 | -1 | 1 | 0 | nt | nt
Cc1ccc2nc(-c3ccc(NC(=O)CSc4nnc(-c5cccc(Cl)c5)n4Cc4ccco4)cc3)sc2c1 | 1 | nt | 6.3* | 0 | -4 | 21* | 17* | 1
CCC(C)NC(=O)C1CCN(c2nc(C)cc(C)n2)CC1 (stereo not given) | 0 | -1 | -1 | 0 | -2 | 1 | nt | nt
C=CCN1C(=O)N/C(=C/c2ccc(N3CCOCC3)o2)C1=O | -1 | nt | -1 | -1 | 6 | 0 | nt | nt
COc1cccc(-n2cc(-c3ccc(F)cc3)[nH]c2=S)c1 | 1 | 3 | 5.6* | 0 | 8 | 20* | 12* | 1
S=C(NNc1ccnc2cc(Cl)ccc12)Nc1ccc(Cl)cc1Cl | -1 | 0 | -1 | -2 | -3 | 0 | nt | nt
COc1ccc(CNC(=O)CN(CC2CCCO2)C(=O)CNS(=O)(=O)c2ccc(F)cc2)cc1 (stereo not given) | -1 | 0 | -1 | -1 | 0 | 1 | nt | nt
O=C(O)c1ccccc1N1C(=O)c2cccc3cccc(c23)C1=O | 0 | -1 | 0 | -2 | 0 | -1 | nt | nt
N#CCCN1CCC(N)=NC1=NC#N | 0 | nt | -1 | -1 | -2 | 4 | nt | nt
CCCNC(=O)c1cccc(COc2ccccc2OC)c1 | 2 | -2 | 1 | 0 | 4 | 17* | 14* | 1
CC(C)(C)c1ccc(C(=O)Nc2ncn[nH]2)cc1 | 2 | 1 | 4 | 0 | 5 | 14* | 13* | 1
c1cc2c(cc1-c1csc(NNC3=NCCCCC3)n1)OCCO2 | 2 | nt | 1 | 0 | -1 | 15* | 3 | 0
O=C(CN1C(=O)C2CC=CCC2C1=O)OCc1cc(=O)n2cc(Br)ccc2n1 (stereo not given) | 0 | -1 | 0 | -1 | 0 | 1 | nt | nt
COc1ccc(N/C=C/C(=O)c2ccc(Cl)cc2)cc1 | 4 | 1 | 3 | 1 | 5 | 13* | 16* | 1
O=C(Nc1ccc2c(c1)CCC2)c1cnc(Cl)c(Cl)c1 | 2 | 2 | 4 | 1.1* | 3 | 15* | 19* | 1
